The record followed here is PubChem BioAssay AID686979 (National Center for Advancing Translational Sciences (NCATS), 2013).

Hit rate of the full screen: of about 420,000 compounds, about 50,000 (12%) were called active. Entries that show only a call come without a potency. Roughly 26% stayed inconclusive and do not appear here. Calls come from the whole dose curve; as a rule, active = well fitted inhibition curve with a large enough effect; inconclusive = small, poorly fitted or top-dose-only effect; inactive = flat fitted curve, though single readings scatter. This excerpt belongs to a sample that is enriched for actives.
Potency is the fitted concentration of half-maximal effect.

The experiment is described as follows: qHTS for Inhibitors of human tyrosyl-DNA phosphodiesterase 1 (TDP1): qHTS in cells in presence of CPT. Note: nearly all actives have a fitted effect of over 55% in size. The settings on record: chicken DT40 Tdp1-/-;hTDP1 cells + 20 nM CPT, ATP luminescence, 48 h; series mostly up to 46.2 µM. Put shortly:
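Chicken DT40 Tdp1-/- cells complemented with human TDP1, 400 cells/well, exposed to compounds plus 20 nM camptothecin for at least 48 h at 37 C; viability read as ATP content by CellTiter-Glo luminescence.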
`CC(C)CN(C(=O)c1cccc(S(=O)(=O)N2CCCCC2)c1)C1CCS(=O)(=O)C1` (stereo unspecified): the Potency entry was “inactive”.
Consider `Cc1ccc(-c2csc(-c3c[nH]c4ccccc34)n2)cc1`, for which the Potency is 16.4 µM (active).
The entry for `Cc1coc2c1c(C)cc1oc(=O)c(CC(=O)NCC(=O)N[C@H](C(=O)O)C(C)C)c(C)c12` is “inactive”; for `Cc1ccc(C(=O)Nc2ccc3[nH]c(=O)c(=O)[nH]c3c2)cc1` it is “inactive”; for `Cc1ccc(C)c(S(=O)(=O)N2CCN(C(=O)Nc3ccccc3)CC2)c1` it is “inactive”.
Then `COc1ccc(S(=O)(=O)n2nc(C)c(S(=O)(=O)N3CCOCC3)c2C)cc1`, with “inactive”; and `CC(C)(C)c1ccc(/C=C2\SC(=O)N=C2N)cc1`, with “inactive”.
Then `O=C(OCC(=O)N1CCN(c2ccccc2)CC1)c1ccc([N+](=O)[O-])s1`, with 10.3 µM (active); and `Cc1ccc(C(=O)OC2=CC(=O)CC(C)(C)C2)cc1`, with “inactive”.
For the compound `C[C@H]1CN([C@@H](C)CO)C(=O)CCCn2cc(nn2)CO[C@@H]1CN(C)S(=O)(=O)c1cccs1`, the Potency entry was “inactive”.
On to `COc1ccccc1/C=C/C(=O)OCC(=O)NC1CCCCCC1`, for which the Potency entry is “inactive”.
Turning to `Cc1cccc(N2CCN(C(=O)COCc3cc(-c4ccc5c(c4)OCO5)on3)CC2)c1C`, the Potency result was “inactive”.
The entry for `CC(C)NS(=O)(=O)c1ccc(CCC(=O)N2CCOCC2)cc1` is “inactive”.
Then `CCOC(=O)C(=CNc1cccc(C)n1)C(=O)OCC`, with “inactive”.
Regarding `Cc1ccc(Cc2c(C)nc3nc(SCC(=O)NCCN4CCOCC4)nn3c2C)cc1`, the Potency result is “inactive”.
`Cc1cc(C)c(C=NNc2nc3c([nH]2)c(=O)n(C)c(=O)n3C)c(C)c1`: the Potency result is “inactive”.
The entry for `COc1ccc(C(CNC(=O)COc2ccc([N+](=O)[O-])cc2)N2CCCCC2)cc1` (stereo unspecified) is “inactive”; for `CC1=C(C(=O)OCc2ccccc2)C(c2ccc(C(F)(F)F)cc2)NC(=O)N1CCCCCC(=O)O` (stereo unspecified) it is “inactive”; for `CC1CN(CC(=O)NC(C)c2ccccc2)CC(C)O1` (stereo unspecified) it is “inactive”.
The figure for `Cc1cccc(N2CCN(C(c3ccccc3)c3nnnn3CC3CCCO3)CC2)c1C` (stereo unspecified) is 20.6 µM (active); for `COc1cccc(Cn2c(=O)cnc3cncnc32)c1` it is 1.46 µM (active).
`CCCCc1nn2c(=O)cc(COC(=O)c3cccc(NC(=O)COc4ccccc4)c3)nc2s1`: the Potency result was “inactive”.
As for `COc1cccc(C2C(C(=O)Nc3ccc(C)cc3C)=C(C)Nc3c(C(=O)Nc4ccccc4)cnn32)c1` (stereo unspecified), the Potency result was “inactive”.
Then `O=c1c2ccccc2nc2n1C(CSc1ccc(Cl)cc1)CN2` (stereo unspecified), with “inactive”.
Then `COc1ccc(-c2ccc(C(=O)NC(C)C)c3occc23)c(C)c1`, with 14.6 µM (active).
Take `COc1ccc(Nc2nc(N)nc(CSC(=S)N3CCC(C)CC3)n2)cc1`: the Potency entry was “inactive”.
The entry for `O=C(CSc1nnc(-c2ccncc2)o1)Nc1cccc(Cl)c1` is “inactive”; for `COc1ccc(CCn2c(NCCCN3CCOCC3)nc3c2c(=O)[nH]c(=O)n3C)cc1` it is “inactive”.
The entry for `CCCNC(=O)c1ccc(Cl)c(Cl)c1` is “inactive”; for `O=C(COC(=O)/C=C/c1cccc(Cl)c1)NCc1cccs1` it is “inactive”.
For the compound `CC(C)(C)C(=O)Nc1ccc(-c2cn3cccnc3n2)cc1`, the Potency result is “inactive”.
The entry for `O=C(c1cccs1)n1nc(NCc2ccccc2)nc1NCc1ccccc1` is “inactive”.
Consider `O=C(/C=C/c1ccc(Cl)c([N+](=O)[O-])c1)c1ccc(O)cc1`, for which the Potency is 4.11 µM (active).
Regarding `O=C1c2ccccc2C(O)N1Cc1ccccc1` (stereo unspecified), the Potency entry was “inactive”.
As to `CCN(CC(=O)NCC(=O)Nc1cccc(C)c1C)Cc1ccccc1`, the Potency result was “inactive”.
The entry for `Cc1cccc(-c2nc3ccccc3c(=O)n2NC(=O)Cc2ccc(Cl)cc2)c1` is “inactive”; for `C[n+]1ccc(/C=C/c2c[nH]c3ccccc23)cc1` it is 1.03 µM (active).
Then `Cc1cc(NC(=O)CN2C(=O)NC(CC(C)C)C2=O)no1` (stereo unspecified), with “inactive”; and `CCOC(=O)c1c(NC(=S)Nc2ccccc2)sc2c1CCN(C)C2`, with “inactive”.
The entry for `CC(=O)c1ccc(N2Cc3ccccc3C2)cc1` is “inactive”.
Consider `CC1=NNC(=O)C1CC(=O)N/N=C/c1ccncc1` (stereo unspecified), for which the Potency result is “inactive”.
`COC(=O)c1ccc(/C=C/c2c(-c3ccc(OC)cc3)sc3ccccc23)cc1`: the Potency was 14.6 µM (active).
With `Cc1cccn2c(=O)c(/C=C(\C#N)S(=O)(=O)c3ccc(Cl)cc3)c(N3CCC(C(N)=O)CC3)nc12`, the Potency entry was “inactive”.
The entry for `COc1ccc(NC(=O)C2CCC(CNC(=O)[C@@H]3Cc4ccccc4CN3)CC2)cc1` (stereo partly specified) is “inactive”; for `CCOc1ccc(C(=O)c2cn(Cc3ccc(F)cc3)c3ccc(F)cc3c2=O)cc1` it is 18.4 µM (active).
Regarding `NC(=O)CSc1oc(-c2cccs2)nc1S(=O)(=O)c1ccccc1`, the Potency entry is “inactive”.
Then `CCC(C)NC(=O)/C=C/c1ccc(S(=O)(=O)NCc2ccco2)cc1` (stereo unspecified), with “inactive”.
Then `O=C(Nc1cccc(NC(=O)c2ccc(Br)cc2)c1)c1ccccc1`, with “inactive”.
For the compound `CCCc1nc2ccccc2c(=O)n1/N=C/c1ccc(O)c(O)c1`, the Potency was 11.6 µM (active).
For the compound `CSc1nc2ccccc2cc1/C=C(\C#N)c1ccc(Cl)cc1Cl`, the Potency entry is “inactive”.
In the case of `Cc1noc(C)c1CSCC(=O)Nc1nc2ccc(Oc3ccccc3)cc2s1`, the Potency result was “inactive”.
Consider `COc1cc(C2C3C(=O)N(c4ccccc4)C(=O)C3ON2c2ccccc2)ccc1O` (stereo unspecified), for which the Potency result is “inactive”.
The entry for `O=C(COC(=O)c1cccc(Cl)c1)NC1CCCCCCC1` is “inactive”; for `O=S(=O)(Nc1ccc(OC(F)(F)F)cc1)c1cccc2nonc12` it is “inactive”.
Consider `COC1C(CO)OC(n2cnc3c(=S)nc(N)[nH]c32)C1O` (stereo unspecified), for which the Potency was 16.4 µM (active).
As for `CN=C(NC#N)NCCSCc1nc[nH]c1C`, the Potency entry is “inactive”.
Regarding `O=C(COc1ccccc1)NCc1ccc2c(c1)CCN2C(=O)c1ccc(F)cc1`, the Potency is 16.4 µM (active).
Then `COc1ccccc1OCCCCCCN1CCN(C)CC1`, with “inactive”; and `CC(=O)c1cccc(NC(=O)CSc2nc3c(c(=O)[nH]2)CCC3)c1`, with “inactive”; and `COc1ccc(CNC(=O)COC(=O)CCS(=O)(=O)c2ccc(C)cc2)cc1OC`, with “inactive”.
Then `COc1ccc(OC)c(C(c2nnnn2C(C)(C)C)N2CCc3ccccc3C2)c1` (stereo unspecified), with 20.6 µM (active); and `Cc1ccc2c(c1)C(c1ccccc1)N(C(=O)c1ccc(F)cc1)CC(=O)N2` (stereo unspecified), with “inactive”; and `Cn1cnnc1Sc1ccc(S(C)(=O)=O)cc1[N+](=O)[O-]`, with “inactive”.
For the compound `O=C(OCC(=O)N1CCCC1=O)c1cc(S(=O)(=O)N2CCOCC2)ccc1Cl`, the Potency entry was “inactive”.
Turning to `CN(CC(=O)O)S(=O)(=O)c1ccc2oc3ccccc3c2c1`, the Potency result was “inactive”.
For `COc1ccc(N2CCN(C(=O)CNS(=O)(=O)c3ccc(C)c(C)c3)CC2)cc1`, the Potency entry was “inactive”.
As to `Cc1ccc2nc(Nc3ncc4c(n3)CC(C)(C)CC4=O)nc(C)c2c1`, the Potency entry was “inactive”.
Then `C[C@H](NC(=O)C1CC(=O)N(c2ccc3c(c2)OCO3)C1)C(=O)NCc1ccco1` (stereo partly specified), with “inactive”; and `COc1ccc(/C=C2/CCCc3ccccc3C2=O)cc1`, with 5.8 µM (active).
Consider `O=C(Cc1ccccc1)Nc1cccc(NC(=O)c2ccccc2)c1`, for which the Potency entry was “inactive”.
Then `COc1ccc(-c2ccc(CN3C(CC(C)C)C(=O)N(Cc4cn(CC5CCCCC5)nn4)CCS3(=O)=O)cc2)cc1` (stereo unspecified), with 18.4 µM (active).
